The values that follow come from PubChem BioAssay (Tox21).

SMILES strings stand for the structures. Inconclusive results are not listed. The source made the active and inactive calls. Unless noted, calls follow the shape of the full dose curve.

A short description of assay [1]: Nuclear factor erythroid 2-related factor 2/antioxidant responsive element (Nrf2/ARE) small molecule agonists: qHTS cell viability counter screen in human keratinocytes (AID 1919968; active = well fitted curve in the direction sought with a large enough effect in the repeat runs; an effect the other way counts as inactive or inconclusive; also: nearly all actives have a fitted effect of over 55% in size). The procedure, abridged: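 KeratinoSens HaCaT cells, 1,500/well, preincubated 5 h, then exposed to compounds in DMSO for 23 h at 37 C/5% CO2. Viability read as CellTiter-Fluor fluorescence after 1 h, in the same wells as the ARE-luciferase read.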

Assay [2] can be described thus: Nuclear factor erythroid 2-related factor 2/antioxidant responsive element (Nrf2/ARE) small molecule agonists: luciferase reporter gene qHTS assay in human keratinocytes (AID 1919969). Also: nearly all actives have a fitted effect of over 35% in size. Also: potency is read from the fitted curve at half-maximal effect. In general terms: A reporter such as luciferase makes a cellular process visible.
Assay [3] addresses Gonadotropin-releasing hormone receptor (Homo sapiens) (UniProt P30968). Put plainly: Human gonadotropin-releasing hormone receptor (GnRHR) small molecule agonists, calcium flux assay in GnRHR-HEK293 cells (AID 1920063). Also: nearly all actives have a fitted effect of over 35% in size. The procedure, abridged: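 HEK293 cells stably expressing human GnRHR were dye-loaded for 1 h at 37 C. Compound was added in agonist mode and fluorescence (Ex/Em 480/540) recorded kinetically for 3 min. Fifteen concentrations, triplicates.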
For orientation: Calcium assays in cells follow changes in intracellular calcium, usually with a dye or a luminescent sensor.

The target in assay [4] is KiSS-1 receptor (Homo sapiens) (UniProt Q969F8). As to the kind of experiment: Human kisspeptin (KISS1R) small molecule agonists, calcium flux assay in KISS1R-HEK293 cells (AID 1920064; active = well fitted curve in the direction sought with a large enough effect in the repeat runs; an effect the other way counts as inactive or inconclusive). The procedure, abridged: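 HEK293 cells stably expressing human KISS1R were loaded with calcium dye for 1 h at 37 C, then given compound; fluorescence (Ex/Em 480/540) was read kinetically for 3 min. Fifteen concentrations, triplicate.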
KiSS-1 receptor (Homo sapiens), sequence (Q969F8 whole entry, looked up): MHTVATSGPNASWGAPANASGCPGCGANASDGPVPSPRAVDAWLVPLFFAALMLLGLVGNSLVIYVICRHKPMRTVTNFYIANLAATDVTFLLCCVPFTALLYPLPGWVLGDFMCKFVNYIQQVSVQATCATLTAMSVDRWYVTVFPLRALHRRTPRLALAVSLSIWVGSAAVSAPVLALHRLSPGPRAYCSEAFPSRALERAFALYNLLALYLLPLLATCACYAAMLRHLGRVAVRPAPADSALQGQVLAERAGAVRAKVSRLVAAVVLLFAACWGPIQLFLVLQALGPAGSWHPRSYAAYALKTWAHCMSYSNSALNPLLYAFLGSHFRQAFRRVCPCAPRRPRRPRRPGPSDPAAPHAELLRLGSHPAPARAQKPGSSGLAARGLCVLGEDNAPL

Assay [5] is described as follows: G protein-coupled receptor (GPCR) small molecule agonists, calcium flux assay: HEK293 wild type cell line counter screen (AID 1920065). Put shortly: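 Wild-type HEK293 cells plated 18 h, loaded with calcium dye 1 h at 37 C, then compounds added in agonist mode (ATP as positive control). Kinetic fluorescence Ex/Em 480/540 recorded 3 min at 1 sec intervals; 15 concentrations, triplicate.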

Assay [6] is described as follows: p53 small molecule agonists, cell-based qHTS assay with rat liver microsomes: qHTS cell viability counter screen (AID 1963580). Also: nearly all actives have a fitted effect of over 45% in size. Put shortly:
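Intracellular ATP, by CellTiter-Glo luminescence, defines viability. HCT-116 p53RE-bla cells, 4,000 per well, were compound-treated in the presence of rat liver microsomes and NADPH for 16 h at 37 C.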
Background: qHTS replaces the single test concentration by a dilution series.

Assay [7] can be described thus: p53 small molecule agonists, cell-based qHTS assay: qHTS cell viability counter screen (AID 1963581). Also: nearly all actives have a fitted effect of over 45% in size. The procedure, abridged:
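p53RE-bla HCT-116 cells, compounds added 5 h after plating and incubated 16 h at 37 C. Cytotoxicity measured in the same wells as intracellular ATP by CellTiter-Glo luminescence after 30 min at room temperature.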

Assay [8] has as its target 5-hydroxytryptamine receptor 2A (Homo sapiens) (UniProt P28223). As to the kind of experiment: 5-hydroxytryptamine receptor 2A (HTR2A) small molecule antagonists, cell-based qHTS assay (AID 1963586). Also: nearly all actives have a fitted effect of over 45% in size. The procedure, abridged:
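Antagonist-mode intracellular calcium assay: DOI (4 nM) added after 5 min compound pre-incubation at room temperature to dye-loaded HTR2A-CHO cells. Fluorescence followed for 3 min, sampled every second.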

For assay [9] the target is unchanged. Put plainly: 5-hydroxytryptamine receptor 2A (HTR2A) small molecule agonists, cell-based qHTS assay (AID 1963587). Also: nearly all actives have a fitted effect of over 30% in size. The procedure, abridged:
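Kinetic calcium-flux fluorescence (2 min, 1 sec intervals) after compound addition in agonist mode. HTR2A-CHO cells were cultured 18 h, then dye-loaded 1 h at 37 C.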

Assay [10] concerns the target Muscarinic acetylcholine receptor M1 (Homo sapiens) (UniProt P11229). As to the kind of experiment: Cholinergic receptor muscarinic 1 (CHRM1) small molecule antagonists, cell-based qHTS assay (AID 1963588). Also: nearly all actives have a fitted effect of over 40% in size. Put shortly: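 CHRM1-CHO calcium-flux assay, antagonist mode. Cells were seeded 18 h, dye-loaded 1 h at 37 C and given compound for 5 min at RT, then acetylcholine was added at 50nM. FDSS fluorescence was read 3 min; 15 concentrations, three runs.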

For assay [11] the target is unchanged. Put plainly: Cholinergic receptor muscarinic 1 (CHRM1) small molecule agonists, cell-based qHTS assay (AID 1963589). Also: nearly all actives have a fitted effect of over 35% in size. Put shortly: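 CHO cells stably expressing human CHRM1 were loaded with calcium dye for 1 h at 37 C, then compound was added in agonist mode. Intracellular calcium fluorescence was followed kinetically at 1 s intervals. Fifteen concentrations were tested in three independent runs.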

Assay [12] is described as follows: cAMP Responsive Elements (CRE) small molecule agonists, cell-based qHTS assay (AID 1963590). Put shortly: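 CRE-bla HEK 293T cells, 2,000/well in DMEM with 10% dialyzed FBS and 25 mM HEPES, pre-incubated 18 h at 37 C, then exposed to compound 3 h at 37 C. Beta-lactamase reporter read with LiveBLAzer B/G FRET substrate after 2 h at room temperature.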
Assay [13] addresses Beta-2 adrenergic receptor (Homo sapiens) (UniProt P07550). As to the kind of experiment: Adrenergic beta2 receptor (ADRB2) small molecule antagonists, cell-based qHTS assay (AID 1963592). Also: series mostly up to about 92 µM; nearly all actives have a fitted effect of over 50% in size. Put shortly:
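Cells (CHO, stable ADRB2 overexpression) incubated 18-20hr at 37C; compounds added from DMSO; agonist mix (1nM isoproterenol, 100uM IBMX, 25uM Ro-20-1724) added; 0.5hr RT; d2-cAMP and anti-cAMP-cryptate added; 1hr RT; 665/615 nm read.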

Assay [14] has as its target D(2) dopamine receptor (Homo sapiens) (UniProt P14416). Put plainly: Dopamine D2 receptor (DRD2) small molecule antagonists, cell-based qHTS assay (AID 1963595; active = well fitted inhibition curve with a large enough effect in the signal ratio in the repeat runs, with a control signal flat; the % refers to the signal ratio). Put shortly: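 HEK293 cells stably expressing DRD2, preincubated with 0.1 mM Ro20-1724 and compounds 10 min, were stimulated with 200 nM NKH477 plus 12 nM quinpirole for 30 min at room temperature; cAMP measured by HTRF (665/620 nm).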

Assay [15] can be described thus: cAMP Responsive Elements (CRE) small molecule antagonists, cell-based qHTS assay (AID 1963591; active = well fitted inhibition curve with a large enough effect in the signal ratio in the repeat runs, not every such curve was filed as active; the % refers to the signal ratio). The procedure, abridged: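 CRE-bla HEK293T cells plated 18 h, then given compound plus NKH477 at 0.25 uM final for 3 h at 37C. Beta-lactamase reporter read with LiveBLAzer B/G FRET substrate after 2 h at room temperature.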
Assay [16] deals with D(2) dopamine receptor (Homo sapiens) (UniProt P14416). As to the kind of experiment: Dopamine D2 receptor (DRD2) small molecule agonists, cell-based qHTS assay (AID 1963594). Also: nearly all actives have a fitted effect of over 35% in size. Also: potency is read from the fitted curve at half-maximal effect. The procedure, abridged: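 cAMP accumulation in DRD2-HEK293 cells measured by HTRF after 1 h detection; compounds added 10 min before NKH477 (200nM […]) forskolin-analogue stimulation, 30 min at room temperature, with Ro20-1724 present at 0.1 mM final.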
D(2) dopamine receptor (Homo sapiens), sequence (P14416 whole entry, looked up): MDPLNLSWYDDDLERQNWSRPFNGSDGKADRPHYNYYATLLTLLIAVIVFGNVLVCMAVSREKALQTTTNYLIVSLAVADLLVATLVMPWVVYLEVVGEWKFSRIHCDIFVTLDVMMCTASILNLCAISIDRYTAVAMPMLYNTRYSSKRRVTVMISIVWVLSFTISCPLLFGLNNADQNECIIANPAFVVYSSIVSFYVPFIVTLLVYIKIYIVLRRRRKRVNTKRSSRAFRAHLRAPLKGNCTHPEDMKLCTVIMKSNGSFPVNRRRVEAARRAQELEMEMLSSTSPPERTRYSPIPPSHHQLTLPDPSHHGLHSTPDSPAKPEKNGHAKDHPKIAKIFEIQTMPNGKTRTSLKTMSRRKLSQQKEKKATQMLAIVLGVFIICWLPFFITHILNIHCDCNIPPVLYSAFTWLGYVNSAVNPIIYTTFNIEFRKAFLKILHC

In assay [17] the target is Beta-2 adrenergic receptor (Homo sapiens) (UniProt P07550). As to the kind of experiment: Adrenergic beta2 receptor (ADRB2) small molecule agonists, cell-based qHTS assay (AID 1963593). Also: potency is read from the fitted curve at half-maximal effect.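 As to activation: CHO cells stably overexpressing human ADRB2.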 The procedure, abridged:
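CHO cells stably over-expressing ADRB2 were plated overnight at 37C, then dosed with compounds plus a stimulation mix containing 100uM IBMX and 25uM Ro-20-1724 for 0.5hr at room temperature. cAMP was measured by HTRF competition, 1hr.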

Assay [18] is described as follows: p53 small molecule agonists, cell-based qHTS assay (AID 1963582; active = well fitted activation curve with a large enough effect in the signal ratio in the repeat runs, not every such curve was filed as active; the % refers to the signal ratio). The procedure, abridged:
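p53RE-bla reporter cells, compounds added in DMSO after 5 h plating, incubated 16 h at 37 C. Beta-lactamase read via 2 h room-temperature LiveBLAzer B/G FRET substrate, fluorescence intensity.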

The nature of assay [19]: p53 small molecule agonists, cell-based qHTS assay with human liver microsomes: qHTS cell viability counter screen (AID 1963579). Also: nearly all actives have a fitted effect of over 45% in size. The procedure, abridged:
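Tox21 library compounds, delivered from DMSO stocks, were tested on p53RE-bla cells together with 0.5 mg/mL human liver microsomes and 0.5 mg/mL NADPH (final) over 16 h at 37 C; CellTiter-Glo luminescence served as the cytotoxicity measure.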

Assay [20] is described as follows: p53 small molecule agonists, cell-based qHTS assay with human liver microsomes (AID 1963577).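 Also: p53 response element beta-lactamase reporter cells with liver microsomes plus NADPH.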 The procedure, abridged: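 Metabolically competent format: test substances, human liver microsomes and NADPH (both 0.5 mg/mL final) incubated with p53RE-bla cells 16 h at 37 C. Beta-lactamase reporter signal then quantified by fluorescence.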

5-hydroxytryptamine receptor 2A (Homo sapiens), sequence (P28223 whole entry, looked up): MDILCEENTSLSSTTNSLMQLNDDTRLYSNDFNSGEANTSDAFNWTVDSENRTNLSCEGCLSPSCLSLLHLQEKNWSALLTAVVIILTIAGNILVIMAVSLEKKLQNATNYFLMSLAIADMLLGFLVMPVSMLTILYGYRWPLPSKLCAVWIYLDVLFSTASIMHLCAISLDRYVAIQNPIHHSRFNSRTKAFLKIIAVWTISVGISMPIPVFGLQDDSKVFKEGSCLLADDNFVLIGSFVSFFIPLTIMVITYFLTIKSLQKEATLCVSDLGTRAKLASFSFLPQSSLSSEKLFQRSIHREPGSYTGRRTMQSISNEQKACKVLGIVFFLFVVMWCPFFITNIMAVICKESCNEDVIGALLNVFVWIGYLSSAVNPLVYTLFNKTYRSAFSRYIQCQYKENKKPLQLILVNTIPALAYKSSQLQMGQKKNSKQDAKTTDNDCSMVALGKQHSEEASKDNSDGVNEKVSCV
Muscarinic acetylcholine receptor M1 (Homo sapiens), sequence (P11229 whole entry, looked up): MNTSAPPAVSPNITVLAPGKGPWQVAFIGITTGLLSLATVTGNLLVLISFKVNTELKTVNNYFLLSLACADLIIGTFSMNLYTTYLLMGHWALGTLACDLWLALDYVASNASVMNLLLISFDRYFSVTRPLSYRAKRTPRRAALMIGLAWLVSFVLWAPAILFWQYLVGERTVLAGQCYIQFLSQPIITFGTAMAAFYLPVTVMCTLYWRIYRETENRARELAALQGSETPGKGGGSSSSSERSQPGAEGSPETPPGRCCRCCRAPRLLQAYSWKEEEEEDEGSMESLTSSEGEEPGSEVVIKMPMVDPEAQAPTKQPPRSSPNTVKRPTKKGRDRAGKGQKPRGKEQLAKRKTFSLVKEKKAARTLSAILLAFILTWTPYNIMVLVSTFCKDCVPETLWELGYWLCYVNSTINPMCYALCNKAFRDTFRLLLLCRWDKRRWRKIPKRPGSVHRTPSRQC
Gonadotropin-releasing hormone receptor (Homo sapiens), sequence (P30968 whole entry, looked up): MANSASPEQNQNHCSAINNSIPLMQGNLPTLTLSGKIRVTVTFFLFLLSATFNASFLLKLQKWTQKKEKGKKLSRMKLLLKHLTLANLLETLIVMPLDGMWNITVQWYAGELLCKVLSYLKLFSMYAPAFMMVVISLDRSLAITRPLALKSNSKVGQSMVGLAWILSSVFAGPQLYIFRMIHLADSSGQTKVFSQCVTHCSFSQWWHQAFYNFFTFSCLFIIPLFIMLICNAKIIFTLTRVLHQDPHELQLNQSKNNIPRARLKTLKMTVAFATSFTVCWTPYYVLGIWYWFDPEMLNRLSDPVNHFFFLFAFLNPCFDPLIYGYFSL
Beta-2 adrenergic receptor (Homo sapiens), sequence (P07550 whole entry, looked up): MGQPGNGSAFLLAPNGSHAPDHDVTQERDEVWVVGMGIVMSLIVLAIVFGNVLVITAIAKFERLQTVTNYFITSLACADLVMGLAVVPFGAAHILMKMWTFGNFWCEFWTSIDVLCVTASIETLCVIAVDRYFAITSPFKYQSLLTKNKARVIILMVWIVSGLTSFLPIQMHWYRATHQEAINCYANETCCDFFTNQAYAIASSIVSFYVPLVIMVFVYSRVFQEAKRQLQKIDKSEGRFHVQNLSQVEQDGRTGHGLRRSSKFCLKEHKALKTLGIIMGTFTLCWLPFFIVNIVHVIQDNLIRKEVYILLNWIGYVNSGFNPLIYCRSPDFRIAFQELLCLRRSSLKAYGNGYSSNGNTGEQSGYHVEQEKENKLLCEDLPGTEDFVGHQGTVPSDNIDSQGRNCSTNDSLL

Turning to `CNC(=O)/C=C(\C)OP(=O)(OC)OC`, the Potency entry in [1], in [2], in assay [3], in [4], in [5] and in assay [6] was “inactive” each time. Further, the Potency entry in [7], in assay [8], in assay [9], in assay [10], in assay [11] and in [12] was “inactive” throughout. The Potency entry in assay [13] and in [14] was “inactive” each time.
With `CCN(CC)C(C)C(=O)c1ccccc1` (stereo unspecified), the Potency entry in assay [1], in assay [2], in assay [3], in assay [4], in assay [5] and in assay [6] was “inactive” each time. For the same molecule, the Potency result in [9], in [10], in assay [11], in assay [12], in assay [15] and in assay [13] was “inactive” throughout. Besides, the Potency entry in [16] and in assay [14] was “inactive” in each case.
Consider `O=S(=O)(O)C(F)(F)C(F)(F)C(F)(F)C(F)(F)F`, for which the Potency result in assay [1], in assay [3], in [4], in assay [5], in [8] and in [9] was “inactive” in each case. The Potency result in assay [10], in [11], in [13] and in assay [14] was “inactive” in each case. In addition, in [2], the Potency is 72.7 µM (active).
Consider `CCCCc1ccccc1`, for which the Potency entry in [1], in assay [2], in [3], in [4], in assay [5] and in assay [6] was “inactive” each time. For the same molecule, the Potency result in assay [7], in assay [8], in assay [9], in assay [10], in assay [11] and in assay [15] was “inactive” each time. Moreover, the Potency entry in assay [13], in [17] and in assay [16] was “inactive” in each case.
For the molecule `COC(=O)/C=C(\C)OP(=O)(OC)OC`, the Potency entry in [1], in assay [2], in assay [3], in [4], in assay [5] and in [6] was “inactive” in each case. Moreover, the Potency entry in assay [7], in [18], in [8], in [9], in assay [10] and in assay [11] was “inactive” in each case. The Potency result in assay [12], in [13], in [16] and in assay [14] was “inactive” each time. Further, the Potency in assay [17] was 17.2 µM (active).
As for `CNC(=O)Oc1cc(C)c(SC)c(C)c1`, the Potency result in assay [1], in assay [2], in assay [3], in [5], in assay [19] and in [6] was “inactive” in each case. For the same molecule, the Potency result in assay [7], in [18], in assay [9], in assay [10], in assay [11] and in assay [12] was “inactive” in each case. The Potency result in assay [15], in assay [16] and in [14] was “inactive” in each case.
`CCCCCCCC(=O)Cl`: the Potency entry in assay [1], in [2], in [3], in assay [5], in [20] and in [19] was “inactive” each time. Further, the Potency entry in assay [6], in assay [7], in assay [9], in [10], in assay [11] and in assay [15] was “inactive” each time. In addition, the Potency entry in assay [13] and in [14] was “inactive” in each case. Further, the Potency in [16] was 0.0017 µM (active).
`CC1(C)COP(Oc2ccccc2)OC1`: the Potency entry in [1], in [2], in [3], in [5], in assay [19] and in assay [6] was “inactive” each time. Moreover, the Potency result in [7], in assay [8], in [9], in assay [10], in assay [11] and in assay [12] was “inactive” each time. For the same molecule, the Potency entry in assay [13], in [16] and in assay [14] was “inactive” throughout.
